This test addresses GST-Hu-p50 (Homo sapiens, UniProt P19838 7-356). As to the kind of experiment: protein-binding microarray (PBM); PBM: ~300 nM protein, 6 mM HEPES pH 7.8, 80 mM KCl, 0.5 mM EDTA, 0.5 mM EGTA, 6% glycerol, 35 ng/ul poly-dIdC, 1% milk, 1 h, room temperature; Ap Aiptasia and Nv Nematostella (sea anemones) / Co Capsaspora / Aq Amphimedon (sponge) / Dm Drosophila / Hu human; RHD is the Rel homology domain; high values mean tight binding. To be noted: dsDNA, one strand shown.
GST-Hu-p50, sequence (P19838 7-356): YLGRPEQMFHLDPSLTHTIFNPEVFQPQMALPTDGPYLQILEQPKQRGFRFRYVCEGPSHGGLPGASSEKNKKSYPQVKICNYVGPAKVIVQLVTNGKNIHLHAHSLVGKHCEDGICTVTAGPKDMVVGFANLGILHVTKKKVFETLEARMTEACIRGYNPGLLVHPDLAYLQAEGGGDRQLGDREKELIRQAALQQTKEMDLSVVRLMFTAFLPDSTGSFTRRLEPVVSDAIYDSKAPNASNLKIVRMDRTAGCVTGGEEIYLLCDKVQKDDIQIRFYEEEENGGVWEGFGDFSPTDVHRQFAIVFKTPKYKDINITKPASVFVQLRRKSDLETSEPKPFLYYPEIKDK
In the case of “CCGATTAACATCATGGTGGTACCTGATGTTAATCGGGTCTTGATTCGCTTGACGCTGCTG”, the binding signal is 1.07 z-score.

Consider “CCGATTAACATCAGGTACTTCCATGATGTTAATCGGGTCTTGATTCGCTTGACGCTGCTG”, for which the binding signal worked out at 2.98 z-score.

On to “CCGATTAACATCAGGGGGTACCCTGATGTTAATCGGGTCTTGATTCGCTTGACGCTGCTG”, for which the binding signal was determined as 4.44 z-score.

As for “CCGATTAACATCACACACCCCCCTGATGTTAATCGGGTCTTGATTCGCTTGACGCTGCTG”, the binding signal is 3.63 z-score.

“CCGATTAACATCAGGACCGTCCCTGATGTTAATCGGGTCTTGATTCGCTTGACGCTGCTG” came in with a binding signal of 2.66 z-score.

Sequence “CCGATTAACATCAATTCCCAAGGTGATGTTAATCGGGTCTTGATTCGCTTGACGCTGCTG” gave a binding signal of 2.13 z-score.

Regarding “CCGATTAACATCAAATATACCCCTGATGTTAATCGGGTCTTGATTCGCTTGACGCTGCTG”, the binding signal came to 2.88 z-score.

Consider “CCGATTAACATCAAACTTTCCCATGATGTTAATCGGGTCTTGATTCGCTTGACGCTGCTG”, for which the binding signal turned out to be 4.07 z-score.

As to “CCGATTAACATCATTGTCCCTTCTGATGTTAATCGGGTCTTGATTCGCTTGACGCTGCTG”, the binding signal turned out to be 1.99 z-score.

Consider “CCGATTAACATCACAGGGAATTCTGATGTTAATCGGGTCTTGATTCGCTTGACGCTGCTG”, for which the binding signal is 4.29 z-score.

Sequence “CCGATTAACATCAAATGGGAATTTGATGTTAATCGGGTCTTGATTCGCTTGACGCTGCTG” came in with a binding signal of 3.42 z-score.

With “CCGATTAACATCACGTAAATCCCTGATGTTAATCGGGTCTTGATTCGCTTGACGCTGCTG”, the binding signal is 2.23 z-score.

With “CCGATTAACATCAGGATATTCCCTGATGTTAATCGGGTCTTGATTCGCTTGACGCTGCTG”, the binding signal is 3.1 z-score.

Sequence “CCGATTAACATCAAGAGTTTCCCTGATGTTAATCGGGTCTTGATTCGCTTGACGCTGCTG” registered a binding signal of 3.64 z-score.

Sequence “CCGATTAACATCAGGAAAAACCCTGATGTTAATCGGGTCTTGATTCGCTTGACGCTGCTG” returned a binding signal of 4.56 z-score.

“CCGATTAACATCACGGACTCCCCTGATGTTAATCGGGTCTTGATTCGCTTGACGCTGCTG” had a binding signal of 3.34 z-score.

Sequence “CCGATTAACATCAAAATTCCACCTGATGTTAATCGGGTCTTGATTCGCTTGACGCTGCTG” yielded a binding signal of 3.61 z-score.

Regarding “CCGATTAACATCACATCTTTCCCTGATGTTAATCGGGTCTTGATTCGCTTGACGCTGCTG”, the binding signal was 2.43 z-score.

Sequence “CCGATTAACATCACGGAGTTCCCTGATGTTAATCGGGTCTTGATTCGCTTGACGCTGCTG” registered a binding signal of 1.87 z-score.

Sequence “CCGATTAACATCAGGAGGCCCCCTGATGTTAATCGGGTCTTGATTCGCTTGACGCTGCTG” had a binding signal of 2.78 z-score.

In turn, “CCGATTAACATCAGGGAACTCCATGATGTTAATCGGGTCTTGATTCGCTTGACGCTGCTG” gave a binding signal of 1.7 z-score.

Consider “CCGATTAACATCACAAACGGGGCTGATGTTAATCGGGTCTTGATTCGCTTGACGCTGCTG”, for which the binding signal came to 2.88 z-score.

As to “CCGATTAACATCAAAGAAATCCCTGATGTTAATCGGGTCTTGATTCGCTTGACGCTGCTG”, the binding signal was 3.77 z-score.

On to “CCGATTAACATCAACTTTCCCAGTGATGTTAATCGGGTCTTGATTCGCTTGACGCTGCTG”, for which the binding signal was determined as 1.59 z-score.

With “CCGATTAACATCACATATACCCCTGATGTTAATCGGGTCTTGATTCGCTTGACGCTGCTG”, the binding signal worked out at 2.14 z-score.

As for “CCGATTAACATCACTTTTTCCCATGATGTTAATCGGGTCTTGATTCGCTTGACGCTGCTG”, the binding signal was 3.04 z-score.

“CCGATTAACATCAGGGAAATAACTGATGTTAATCGGGTCTTGATTCGCTTGACGCTGCTG” displayed a binding signal of 3.76 z-score.

Consider “CCGATTAACATCAAAGCATTCCCTGATGTTAATCGGGTCTTGATTCGCTTGACGCTGCTG”, for which the binding signal worked out at 2.12 z-score.

For “CCGATTAACATCAGGCACCCCCCTGATGTTAATCGGGTCTTGATTCGCTTGACGCTGCTG”, the binding signal came out at 4.38 z-score.

Turning to “CCGATTAACATCAGGGAGTTACCTGATGTTAATCGGGTCTTGATTCGCTTGACGCTGCTG”, the binding signal was 3.85 z-score.

In the case of “CCGATTAACATCAAGGAAAAACCTGATGTTAATCGGGTCTTGATTCGCTTGACGCTGCTG”, the binding signal is 1.12 z-score.

The sequence “CCGATTAACATCAAATGACCCCCTGATGTTAATCGGGTCTTGATTCGCTTGACGCTGCTG” showed a binding signal of 2.89 z-score.

“CCGATTAACATCAGATTCTCCCCTGATGTTAATCGGGTCTTGATTCGCTTGACGCTGCTG” yielded a binding signal of 4.4 z-score.

“CCGATTAACATCAGGGGACTATATGATGTTAATCGGGTCTTGATTCGCTTGACGCTGCTG” returned a binding signal of 4.35 z-score.

“CCGATTAACATCATGGGAAAAAATGATGTTAATCGGGTCTTGATTCGCTTGACGCTGCTG” yielded a binding signal of 3.83 z-score.

“CCGATTAACATCACATACTCCCCTGATGTTAATCGGGTCTTGATTCGCTTGACGCTGCTG” returned a binding signal of 3.33 z-score.

In turn, “CCGATTAACATCAAGTTTACCCCTGATGTTAATCGGGTCTTGATTCGCTTGACGCTGCTG” displayed a binding signal of 3.2 z-score.

Sequence “CCGATTAACATCAGGGAACAACCTGATGTTAATCGGGTCTTGATTCGCTTGACGCTGCTG” yielded a binding signal of 2.25 z-score.

Turning to “CCGATTAACATCAGGGGGTTACATGATGTTAATCGGGTCTTGATTCGCTTGACGCTGCTG”, the binding signal stood at 5.16 z-score.

The values above are taken from article PMC5700166.
